Here are results for 40 compounds from PubChem BioAssay (EPA / NIEHS).

Values joined by “and” are separate entries in the source; they are usually repeats but may differ in a detail not shown here. Identical values can stand only once. Active and inactive are the calls of the source. Rule for the calls: active = hit-call score of the fitted dose curve at least 0.9, where 1 is the maximum; inactive = score below 0.9.

This assay can be described thus: ATG_Oct_MLP_CIS: Attagene CIS-FACTORIAL HepG2 Assay for human Octamer-Binding Transcription Factor (Oct) (AID 2282993). The settings on record: HepG2 Attagene cis-factorial Oct reporter, mRNA; actives raise or lower the signal. The method, then:
ATG_CIS is a cell-based, multiplexed-readout assay that uses HepG2, a human liver cell line, with measurements taken at 24 hours after chemical dosing in a 24-well plate.ATG_Oct_MLP_CIS is one of 52 assay component(s) measured or calculated from the ATG_CIS assay. It is designed to make measurements of mRNA induction, a form of inducible reporter, as detected with fluorescence intensity signals by Reverse transcription polymerase chain reaction (RT-PCR) and Capillary electrophoresis technology.Data from the assay component ATG_Oct_MLP_CIS was analyzed into 1 assay endpoint. This assay endpoint, ATG_Oct_MLP_CIS, was analyzed with bidirectional fitting relative to DMSO as the negative control and baseline of activity. Using a type of inducible reporter, measures of mRNA for gain or loss-of-signal activity can be used to understand the reporter gene at the transcription factor-level as they relate to the gene POU2F1. Furthermore, this assay endpoint can be referred to as a primary readout, because this assay has produced multiple assay endpoints where this one serves a reporter gene function. To generalize the intended target to other relatable targets, this assay endpoint is annotated to the dna binding intended target family, where the subfamily is POU domain protein.
Human liver HepG2 cells are transiently transfected with multiple reporter transcription units (MRTUs) in 6-well plates using FuGene 6 reagent (Roche; 3 ml FuGene/1 mg DNA). The MRTU constructs are regulated by a cis-regulating element (promoter). […] A major difference between the CIS and TRANS system is that in CIS activities of endogenous TFs are measured, whereas the TRANS assay evaluates changes in activities of exogenous, chimeric NR-Gal4 proteins. […] At the end of 24 hour incubation, total RNA was isolated using TriZol reagent (Invitrogen). The isolated RNA is then reverse-transcribed using oligo(dT) primer and Mo-MLV reverse transcriptase (Invitrogen) with DNAse I (Ambion) treatment for 30 min. The one-tenth of the produced cDNA was amplified by PCR using Taq DNA polymerase (Invitrogen) and two reporter sequence-specific primers. The PCR products were fluorescently labeled by primer extension with 6-arboxyfluorescein (6-FAM) 5'-labeled reporter sequence-specific primer (2 min at 95 C, 20 s at 68 C and 10 min at 72 C) and these products were digested with 5U of HpaI (New England Biolabs) for 2h at 37 C. The fragments were purified using Qiaquick PCR columns (Qiagen), analyzed on an ABI 3130xL genetic analyzer (Applied Biosystems) with peak positions identified by using a set of X-rhodamine (ROX)-labeled MapMarker1000 molecular weight standards (BioVentures). The raw capillary electrophoresis data was processed using Attagraph software (Attagene).
Take `O=S(=O)(OCC(F)F)C(F)(F)F`: the compound was called inactive.
Consider `FC(F)(F)C(F)(F)C(F)(F)C(F)(F)C(F)(F)C(F)(F)C(F)(F)Br`, for which the outcome was inactive.
One may read the AC50 as the concentration giving half of the maximal activity seen. As to `O=C(O)C(F)(F)C(F)(F)C(F)(F)C(F)(F)C(F)(F)C(F)(F)C(F)(F)C(F)(F)Cl`, the AC50 was 50 µM (active) and 57.9 µM (active).
Take `CCCCOCCOCCOC(=O)CCCCC(=O)OCCOCCOCCCC`: the result was inactive.
As to `CC(C)=CCCC(C)CCOC(=O)C(C)C` (stereo not given), the call was inactive.
On the same count and under the same terms, as for `C#C[C@]1(O)CC[C@H]2[C@@H]3CCc4cc(OC)ccc4[C@H]3CC[C@@]21C`, the entry is “inactive”; as for `OCCCC(F)(F)C(F)(F)C(F)(F)F`, “inactive”; as for `CCCCCC=O`, “inactive”.
Still for that read-out and setting: then `FC(F)(F)C(F)(F)C(F)(F)C(F)(F)C(F)(F)C(F)(F)C(F)(F)I`, with “inactive”.
On the same count and under the same terms, then `Oc1ccc(Nc2ccccc2)cc1`, with “inactive”; and `FC(F)(F)C(F)(F)C(F)(F)C(F)(F)C(F)(F)C(F)(F)C(F)(F)C(F)(F)F`, with “inactive”.
Regarding `O=C(O)C(F)(F)C(F)(F)C(F)(F)F`, the call was inactive.
The same measure, in the same setting: then `O=C(O)C(F)(F)C(F)(F)C(F)(F)C(F)(F)C(F)(F)C(F)(F)C(F)(F)C(F)(F)C(F)(F)C(F)F`, with “inactive”.
As for `c1ccc(B(c2ccccc2)c2ccccc2)cc1`, the concentration at half-maximal activity (AC50) was 43.3 µM (active).
Regarding `O=S(=O)(OCCOC(F)(F)F)C(F)(F)F`, the outcome was inactive.
For `C=CC(F)(F)C(F)(F)C(F)(F)C(F)(F)C(F)(F)C(F)(F)C(F)(F)C(F)(F)C=C`, the compound was called inactive.
Still for that read-out and setting: as for `O=C(O)C(F)(F)C(F)(F)OC(F)(F)F`, the entry is “inactive”; as for `CCCCCCCOC(=O)c1ccccc1C(=O)OCCCCCCC`, “inactive”.
The same measure, in the same setting: then `CCCCC(CC)COP(=O)(O)OCC(CC)CCCC` (stereo not given), with “inactive”.
Consider `CCCCCCCCC(F)(F)C(F)(F)C(F)(F)C(F)(F)C(F)(F)C(F)(F)F`, for which the AC50 is 89.3 µM (active).
Take `CCc1c(Br)c(Br)c(Br)c(Br)c1Br`: the compound was classed as inactive.
For the compound `COC(=O)C1CCC(C(=O)OC)CC1` (stereo not given), the outcome was inactive.
On to `FC(F)(F)C(F)(F)C(F)(F)C(F)(F)C(F)(F)C(F)(F)CCS`, for which the call was inactive.
Turning to `c1ccc(-c2ccccc2-c2ccccc2)cc1`, the compound was called inactive.
With `CCc1ccc(C(c2ccc(CC)cc2)C(Cl)Cl)cc1`, the result was inactive.
Same read-out and setting: then `O=C(O)C(F)(F)C(F)(F)F`, with “inactive”.
Still for that read-out and setting: as for `CC(C)(C)c1ccc(OC2CCCCC2O)cc1` (stereo not given), the entry is “inactive”.
With `N=C(N)C(F)(F)C(F)(F)C(F)(F)C(F)(F)C(F)(F)C(F)(F)C(F)(F)F`, the compound was called inactive.
Regarding `Nc1ccc([N+](=O)[O-])cc1O`, the call was inactive.
On to `C=CC(=O)OCC(F)(F)C(F)(F)C(F)(F)C(F)(F)C(F)(F)C(F)(F)C(F)(F)F`, for which the result was inactive.
For `FC(F)(F)C(F)(F)C(F)(F)N(C(F)(F)C(F)(F)C(F)(F)F)C(F)(F)C(F)(F)C(F)(F)F`, the outcome was inactive.
As for `O=C(C=Cc1ccccc1)OCC=Cc1ccccc1`, the result was inactive.
Take `C=CC/C=C/C/C=C/C/C=C/C`: the result was inactive.
With `FC(F)(F)C(F)(F)C(F)(F)C(F)(F)CCI`, the compound was called inactive.
On to `C=CC(=O)OCC(F)(F)C(F)(F)C(F)(F)C(F)(F)COC(=O)C=C`, for which the AC50 is 21.5 µM (active).
Take `O[Si](c1ccccc1)(c1ccccc1)c1ccccc1`: the outcome was inactive.
In the case of `O=C(O)C(F)(F)C(F)(F)C(F)F`, the result was inactive.
Regarding `CO[Si](OC)(c1ccccc1)c1ccccc1`, the compound was called inactive.
Turning to `CCCCCCOC(=O)c1ccccc1O`, the call was inactive.
Turning to `Nc1ccc(S(=O)(=O)Nc2nccs2)cc1`, the compound was classed as inactive.
